Sampled rows, rich in hits. Any-hit rate of the full collection: about 0.47%.
AID inh: inhibitors of human activation induced cytidine deaminase; Q9GZX7; AID deamination FRET fluorescence, UDG-coupled, 4 h; Potency, µM (top dose mostly 115 µM), actives largely listed as inhibitors; 0.32% of 91,000 active; also: nearly all actives have a fitted effect of over 25% in size
Target sequence (Q9GZX7 whole entry, looked up): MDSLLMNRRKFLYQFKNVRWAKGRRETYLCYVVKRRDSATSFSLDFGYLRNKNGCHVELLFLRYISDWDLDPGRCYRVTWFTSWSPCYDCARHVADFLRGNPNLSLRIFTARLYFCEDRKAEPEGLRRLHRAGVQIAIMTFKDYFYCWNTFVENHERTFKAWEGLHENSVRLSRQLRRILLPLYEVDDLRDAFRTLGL
UDG counter: blocks uracil-DNA glycosylase in AID counter-screen | Potency, µM (series often up to 115 µM), usual class: inhibitors | AID 1347430 | FRET deamination/UDG coupled assay, UDG read, 4 h | 0.14% of 91,000 active; also: nearly all actives have a fitted effect of over 65% in size
Large screens that a line does not name were inactive. Calls follow the shape of the dose curve; as a rule, active = well fitted curve in the direction sought with a large enough effect; inconclusive = small, poorly fitted or top-dose-only effect, or another doubt; inactive = no such curve, though single readings can be large; an effect the other way counts as inactive or inconclusive.

COc1ccc2nc(Nc3nc(C)c(CCC(C)C)c(=O)[nH]3)nc(C)c2c1	none
COc1cc(C2CC(=O)Nc3nc(N4CCCCC4)sc32)cc(OC)c1OC (stereo unspecified)	AID inh 35µM
COc1ccc(CNC(=O)c2cnc3sc(N4CCCC4)nn3c2=O)cc1OC	none
COc1cccc(CN(C)Cc2cc(C)no2)c1OC	none
CCN1c2ccccc2-n2cccc2C12CCN(C(=O)Nc1ccccc1Br)CC2	none
CCC(Sc1nc2c(sc3ccccc32)c(=O)n1CCc1ccc(OC)c(OC)c1)C(=O)N(CC)CC (stereo unspecified)	AID inh 32µM
COc1ccc(CC(=O)NNC(=O)COCC(=O)Nc2ccc(C#N)cc2)cc1	none
O=C(c1ccc2c(Cl)c3c(nc2c1)CCCC3)N1CCN(c2cccc(Cl)c2)CC1	AID inh 14µM
Cc1c(C(=O)Nc2nonc2-c2cccs2)oc2ccccc12	none
CCCCc1ccc(NC(=O)CC2CCCCC2)cc1	none
c1ccc(CN2CCC(=NNc3nncc4ccccc34)CC2)cc1	none
CCn1cc2nc(SCc3ccc(F)cc3)n(CCc3ccccc3)c(=O)c2n1	AID inh 35µM
CCN1CCN(c2oc(COc3ccc(Cl)cc3Cl)nc2C#N)CC1	none
Cc1ccc(C)c(-c2csc(Nc3ccc(S(=O)(=O)Nc4nc(C)cc(C)n4)cc3)n2)c1	AID inh inconclusive, UDG counter 89µM
CCC(Sc1nc2c(sc3ccccc32)c(=O)n1CCc1ccccc1)C(=O)N(CC)CC (stereo unspecified)	none
Clc1ccccc1-c1nc(N2CCCCC2)c2ccccc2n1	none
CCn1cc2nc(SCc3ccc(C)cc3)n(CCc3ccccc3)c(=O)c2n1	AID inh inconclusive
COc1ccccc1C(=O)Nc1ccc(NC(=O)c2cccs2)cc1	AID inh inconclusive
CCn1c2ccccc2c2cc(NC(=O)COc3cc(C)ccc3C)ccc21	UDG counter inconclusive
COc1ccccc1C(=O)Nc1ccc(C(=O)OCc2cc(=O)n3nc(C4CC4)sc3n2)cc1	none
CN(C)c1nc(N)nc(COc2ccccc2Cl)n1	none
O=C(O)CCCCCCCC(=O)O	none
Cc1cccc(N(CC(=O)N(C)Cc2ccccc2)S(=O)(=O)c2ccccc2)c1C	AID inh 35µM
Cc1ccc(CNC(=O)C2CCCN(c3nc4ccccc4n4cccc34)C2)cc1 (stereo unspecified)	AID inh 79µM
CN(C(=O)Cn1nc(-c2ccccc2)ccc1=O)C1CCS(=O)(=O)C1 (stereo unspecified)	none
Cc1cc(C)n(-c2nc3ccccc3nc2N2CCN(C(=O)c3ccccc3)CC2)n1	none
CC(C)(Sc1ccc(CCN(CCCCC2CCCCC2)C(=O)NC2CCCCC2)cc1)C(=O)O	AID inh 89µM

Bioassay records deposited in PubChem BioAssay by National Center for Advancing Translational Sciences (NCATS).
